MBNL1-CUG inh: qHTS Assay for Inhibitors of MBNL1-poly(CUG) RNA binding; Muscleblind-like protein 1 (Homo sapiens), Q9NR56; TR-FRET MBNL1-His/biotin-(CUG)12 binding, 665/545 ratio; Potency, µM (series often up to 57.5 µM), usual class: inhibitors; 280,000 tested, 0.036% active; AID 2675, 2010; active = well fitted inhibition curve with a large enough effect in the signal ratio, with a control signal flat, not every such curve was filed as active; inconclusive = small, poorly fitted or top-dose-only effect, or effect the other way, or a change in a side signal; inactive = no such curve, though single readings can be large or run the other way; the % refers to the signal ratio
Target sequence (Q9NR56 whole entry, looked up): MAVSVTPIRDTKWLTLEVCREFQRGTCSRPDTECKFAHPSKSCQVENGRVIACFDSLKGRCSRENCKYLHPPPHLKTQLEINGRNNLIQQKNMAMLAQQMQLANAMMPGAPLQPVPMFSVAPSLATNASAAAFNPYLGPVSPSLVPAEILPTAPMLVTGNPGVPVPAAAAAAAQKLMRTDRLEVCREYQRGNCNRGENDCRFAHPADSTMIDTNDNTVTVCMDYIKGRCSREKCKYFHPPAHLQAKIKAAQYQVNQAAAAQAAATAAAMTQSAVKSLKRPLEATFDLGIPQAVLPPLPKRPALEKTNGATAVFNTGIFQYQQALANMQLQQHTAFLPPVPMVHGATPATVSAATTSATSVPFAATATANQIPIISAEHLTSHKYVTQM
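His-tagged MBNL1 binding to biotinylated (CUG)12 RNA was measured by TR-FRET using terbium anti-His antibody (0.055 ng/ul final) and streptavidin-XL665 (5 nM final). Compounds were titrated 92 nM to 58 uM; 60 min at room temperature.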
Mito fusion yeast: qHTS Assay for Small Molecule Inhibitors of Mitochondrial Division or Activators of Mitochondrial Fusion; AID 485298, 2010; 320,000 tested, 0.23% active; S. cerevisiae fusion-defective mutant growth rescue, CellTiterGlo 48 h; Potency, µM (top dose mostly 46.1 µM), actives largely listed as activators; also: nearly all actives have a fitted effect of over 45% in size
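Compounds are tested for their ability to restore growth of mitochondrial fusion-defective yeast strains at non-permissive 37C in YPEG medium over 48 hours. Viability is quantified by luciferase luminescence.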
GRP78 ERSR act: qHTS for Inducers of the Endoplasmic Reticulum Stress Response (ERSR) in Human Glioma: qHTS. U87-MG GRP78 promoter luciferase reporter, 16 h. Potency, µM, usual class: activators. 420,000 tested, 0.02% active. AID 602332, 2012; also: series mostly up to about 76 µM; nearly all actives have a fitted effect of over 35% in size
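Stably transfected U87-MG glioma cells carrying a GRP78-based luciferase sensor; 16 h compound incubation. Luminescence end-point read 10 min after Bright-Glo addition at room temperature.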
ClpP mod: qHTS Assay for Activators of ClpP. 340,000 tested, 1.9% active. Potency, µM (series often up to 57.5 µM). ATP-dependent Clp protease proteolytic subunit (Bacillus subtilis (strain 168)), P80244. AID 651965, 2013. purified B. subtilis ClpP, FRET peptide cleavage, 20 min; active = well fitted falling curve with a large enough effect; inconclusive = small, poorly fitted or top-dose-only effect; inactive = no such curve, though single readings can be large or run the other way; also: the source files actives as falling curves though it sought activators and does not explain the sign; nearly all actives have a fitted effect of over 65% in size
Target sequence (P80244 whole entry, looked up): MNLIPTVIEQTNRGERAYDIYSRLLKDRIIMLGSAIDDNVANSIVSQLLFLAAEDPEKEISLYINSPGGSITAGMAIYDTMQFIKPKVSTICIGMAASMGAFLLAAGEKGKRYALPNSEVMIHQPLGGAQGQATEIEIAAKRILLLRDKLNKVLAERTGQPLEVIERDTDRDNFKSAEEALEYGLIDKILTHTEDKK
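Purified B. subtilis ClpP, 10 microg/mL final in Tris/HCl pH8 with KCl, BSA, glycerol and Tween-20, cleaved an Abz/nitrotyrosine-quenched decapeptide. Fluorescence (ex 320, em 430) was read at 0 and 20 min at room temperature. Delta was normalized to 5.8 microM ADEP and DMSO/no-enzyme controls.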
A-T KAP1 phos: qHTS Assay for Identifying a Potential Treatment of Ataxia-Telangiectasia; F2112 A-T fibroblasts, KAP-1 phosphorylation AlphaLISA; neocarzinostatin DNA damage 30 min before lysis; Potency, µM (series often up to 57.5 µM), actives largely listed as activators; 320,000 tested, 0.19% active; AID 485349, 2010; also: nearly all actives have a fitted effect of over 45% in size
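hTERT-immortalized A-T patient fibroblasts (F2112), 500 cells/well in OPTI-MEM, 1% FBS, got compounds for 60 min, then NCS for 30 min at 37C. Lysates were then assayed for phospho-KAP-1 by AlphaLISA (anti-pKAP1 donor, anti-KAP1 acceptor beads), 6 hr at 25C.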
TCR act: Activators of T cell receptors: qHTS campaign. primary human leukocytes, anti-CD3, IL-2 HTRF, 48 h. Potency, µM (series often up to 9.22 µM), most hits filed as activators. 330,000 tested, under 10 active. AID 504894, 2011
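HTRF read-out of IL-2 secretion: europium cryptate donor excited at 320nm, d2 acceptor emission at 665nm. Cells were primary human leukocytes incubated 48 hr with compounds and a-CD3 beads, supplying TCR signal only.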
Numbers stand for hits; 0 = inactive; ? = inconclusive; - = no result shown; ! = a repeat was not active. Rows were chosen to be rich in hits. Some 1.8% of all compounds tested hit in one or more screens of this group. Unless noted, calls follow the shape of the dose curve; as a rule, active = well fitted curve in the direction sought with a large enough effect; inconclusive = small, poorly fitted or top-dose-only effect, or another doubt; inactive = no such curve, though single readings can be large; an effect the other way counts as inactive or inconclusive.

SMILES | MBNL1-CUG inh | Mito fusion yeast | GRP78 ERSR act | ClpP mod | A-T KAP1 phos | TCR act
Fc1cc(Br)ccc1NC(=S)Nc1ccccc1 | 0 | 0 | 0 | 28.2µM | 0 | 0
c1ccc(-c2ccc(-c3nc(-c4ccccn4)no3)cc2)cc1 | 0 | 0 | 0 | 25µM | 0 | 0
COCCCNC(=O)c1cn(CC(C)C)c(=O)c2c1c1ccccc1n2C | 0 | 0 | 0 | 32µM | 0 | 0
CC(=O)Oc1ccc2c(C)cc(=O)oc2c1 | 0 | 0 | 0 | 0 | 0 | 0
CCCCCCc1ccc(-c2ncc(N)cn2)cc1 | 0 | 0 | 0 | 31.6µM | 0 | 0
Cc1cc(C)n(CC(=O)N2CCC(n3c(C(C)C)nc4cccnc43)CC2)n1 | - | - | 0 | - | - | -
CC(C)c1ccc(NC(=O)C(c2ccccc2)N2CC(=O)Nc3ccccc32)cc1 (configuration not stated) | 0 | 0 | 0 | 0 | 35.5µM | 0
c1ccc(-c2nc(-c3cccs3)[nH]c2-c2ccccc2)cc1 | 0 | 0 | 0 | 31.6µM | 0 | 0
CCOc1ccc(OCCC(=O)NNC(=O)c2ccncc2)cc1 | - | 0 | 0 | 7.9µM | 0 | 0
Cc1cccc(C)c1NC(=O)CSc1nc(C)c(CC(=O)c2ccc(Br)cc2)c(C)c1C#N | 0 | 0 | 0 | 28.2µM | 0 | 0
Cc1oncc1C(=O)Nc1ccc(C(F)(F)F)cc1 | 0 | 21µM! | 0 | 0 | 0 | 0
COc1ccccc1N1C(=O)c2ccccc2NC1c1cc(OC)c(OC)c(OC)c1 (configuration not stated) | 0 | 0 | 0 | - | 0 | 0
Cc1ccc(S(=O)(=O)c2cn(Cc3ccccc3)c3cc(N4CCOCC4)c(F)cc3c2=O)cc1 | - | - | 0 | 28.2µM | - | -
Fc1ccc(C2CC(c3cccs3)=NN2c2ccccc2)cc1 (configuration not stated) | 0 | 0 | 0 | - | 32µM | 0
Cc1nn(-c2ccc(F)cc2)c(C)c1CNC(=O)c1ccc(-n2cc(NC(=O)c3ccoc3)cn2)cc1 | - | - | 0 | - | - | -
COCCn1c(=NC(=O)c2ccc3c(c2)OCO3)c(C#N)cc2c(=O)n3cccc(C)c3nc21 | 0 | 0 | - | - | 0 | -
COc1ccc(OC)c2sc(N3CCN(C(=O)c4ccc5ncsc5c4)CC3)nc12 | - | 0 | 0 | - | 0 | 0
O=C(NN=C1C2CC3CC(C2)CC1C3)c1cc(Cl)ccc1O | 0 | 0 | 0 | 28.2µM | 0 | 0
COc1cc(-c2nc(-c3ccccc3)c(-c3cccs3)[nH]2)cc(OC)c1OC | 0 | 0 | 0 | 31.6µM | 0 | 0
COc1ccc(-c2cc(C(F)(F)F)nc(SCCC(=O)NCc3ccccc3)n2)cc1 | 0 | 0 | 0 | 12.6µM | 0 | 0
O=C(NCc1ccc2c(c1)OCO2)c1c[nH]c2ccc(S(=O)(=O)N3CCOCC3)cc2c1=O | 0 | 0 | 0 | ? | 0 | -
CCOC(=O)c1ccc(-c2ccc(/C=N/NC(=O)CN(c3ccccc3Br)S(C)(=O)=O)o2)cc1 | 0 | 0 | 0 | 18µM | 0 | 0
COc1cccc2ccc(CN3CCC4(CC3)c3ccccc3[C@@H](NC(=O)c3ccccc3)[C@@H]4O)nc12 | - | - | 0 | - | - | -
O=C(CNc1ccc2ccccc2c1)N/N=C/c1cc2ccccc2nc1Cl | ? | 14.1µM | 0 | 0 | 0 | 0
c1csc(-c2cnc3ccccc3n2)c1 | ? | 0 | 0 | 6.31µM | 0 | 0
SMILES | MBNL1-CUG inh | Mito fusion yeast | GRP78 ERSR act | ClpP mod | A-T KAP1 phos | TCR act
CC(CC(=O)Nc1cccc(Cl)c1)c1ccccc1 (configuration not stated) | 0 | 0 | 0 | 14.1µM | 0 | 0
CCc1ccc(OCC(=O)Nc2cc(-c3nc4cc(C)ccc4o3)ccc2C)cc1 | - | - | 0 | 3.98µM | - | -
CN(Cc1ccccc1)C(=O)c1c[nH]c2ccc(S(=O)(=O)N3CCOCC3)cc2c1=O | 0 | 0 | 0 | 32µM | 0 | 0
COc1ccc(CCNC(=O)Cn2c(-c3cccs3)cc3cc(F)ccc32)cc1OC | - | - | 0 | 0 | - | -
Cc1ccc(OCc2nc(C#N)c(NCc3ccc4c(c3)OCO4)o2)cc1 | 0 | 8.9µM | 0 | 0 | 0 | 0
Cc1ccc(-n2nc(CO)c(C(=O)NCc3cccnc3)n2)cc1C | - | - | 0 | 15.8µM | - | -
Cc1cc(=O)oc2cc(OC(C)C(=O)Nc3ccc(N4CCCCC4)cc3)ccc12 (configuration not stated) | 0 | 0 | 0 | 0 | 0 | 0
c1ccc(CN2CCN(c3nc(N4CCOCC4)c4ccccc4n3)CC2)cc1 | - | - | 0 | 0 | - | 0
O=C(NCCN1Cc2ccccc2OC(c2ccsc2)C1)c1ccc2[nH]ccc2c1 (configuration not stated) | - | - | 0 | - | - | -
C=CCn1c(SCC(=O)NNC(=O)Nc2ccc(C)cc2)nnc1-c1ccccc1 | 0 | 0 | 0 | 0 | 0 | 0
COc1ccc(-c2nnc(N(C)C(=O)c3ccno3)s2)cc1 | ? | 0 | 0 | 22µM | 0 | 0
COCCNc1nc2ccccc2nc1NS(=O)(=O)c1ccc(C)cc1C | 0 | 0 | 0 | 28µM | 0 | 0
CC(C)CC(=O)Nc1nc(-c2ccc(S(=O)(=O)N3CCOCC3)cc2)cs1 | 0 | 0 | 0 | 32µM | 0 | 0
COc1ccc(-c2nc3cnc(N4CCNCC4)nc3n(Cc3cccs3)c2=O)cc1 | - | - | 0 | - | - | -
CCOc1ccc(-c2cc(C(=O)N3CCN(c4cc(Cl)ccc4C)CC3)c3ccccc3n2)cc1 | - | - | 0 | 0 | - | -
CCOC(=O)CSc1c(-c2cccs2)[nH]c2ccccc12 | 0 | 14µM | 0 | 0 | 0 | 0
O=C1C=C(CO)OCC1=O | - | - | 0 | - | - | -
CCOC(=O)c1ccccc1NC(=O)COC(=O)CSCC(=O)Nc1cc(C)on1 | - | 0 | 0 | 0 | 0 | 0
Cc1ccc(OCCC(=O)NNC(=O)c2ccncc2)cc1 | - | - | 0 | 0 | - | -
Clc1ccc2oc(-c3cccnc3)nc2c1 | 0 | 0 | 0 | 25µM | 0 | 0
Cc1ccc(-n2nc(CO)c(C(=O)NC(C)c3ccccc3)n2)cc1C (configuration not stated) | - | - | 0 | 35µM | - | -
Cc1cccc(-n2nc(C)c3c2NC2=C(C(=O)CCC2)C3c2ccccn2)c1 (configuration not stated) | 0 | 0 | 0 | 0 | 0 | 0
COc1ccc2c(Sc3ccccc3)c(C(=O)NCC(C)c3ccccc3)[nH]c2c1 (configuration not stated) | - | - | 0 | 0 | - | -
CCOc1ccc(NC(=O)c2cn(CC(C)C)c(=O)c3c2c2ccccc2n3C)cc1 | 0 | 0 | 0 | 0 | 0 | 0
CC(=O)c1ccc(-c2ccc3c4c(ccc3c2)OC(CNC(=O)[C@@H]2CCCN2C(C)=O)C4)s1 (some centres not stated) | - | - | 0 | - | - | -
CCN1CCN(S(=O)(=O)c2ccc(Cl)c(C(=O)NC(C)c3ccccc3Cl)c2)CC1 (configuration not stated) | - | 0 | 0 | 35µM | 0 | 0

Screens as filed in PubChem BioAssay.
